Experimental data published in PubChem BioAssay (NCATS).
Results filed as inconclusive are left out. The source made the active and inactive calls. The call rests on the fitted dose curve; in most records, active means well fitted curve in the direction sought with a large enough effect; inconclusive means small, poorly fitted or top-dose-only effect, or another doubt; inactive means no such curve, though single readings can be large; an effect the other way counts as inactive or inconclusive. Residues, ends and D or L forms follow the SMILES beside them. *: point of attachment. Cbz = O=C(OCc1ccccc1)*

How the values were obtained:
[1] = qHTS of pediatric cancer cell lines to identify multiple opportunities for drug repurposing: Primary screen for BT-12 cells (AID 1347101); further: nearly all actives have a fitted effect of over 25% in size
How it was run: (§1)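 Cells (500-1,000/well) rested 5 h, then received compounds for 48 h; metabolically active cells were measured by CellTiter-Glo luminescence. Final concentrations spanned up to 46 µM (MIPE, 11-point) or 0.59 nM-46 µM (NPC, 8-point) in primary screens, 11-point in follow-ups.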

[2] = qHTS of pediatric cancer cell lines to identify multiple opportunities for drug repurposing: Primary screen for Rh18 cells (AID 1347102); further: nearly all actives have a fitted effect of over 65% in size
How it was run: as §1

[3] = qHTS of pediatric cancer cell lines to identify multiple opportunities for drug repurposing: Primary screen for OHS-50 cells (AID 1347103); further: nearly all actives have a fitted effect of over 40% in size
How it was run: as §1

[4] = qHTS of pediatric cancer cell lines to identify multiple opportunities for drug repurposing: Primary screen for RD cells (AID 1347104); further: nearly all actives have a fitted effect of over 55% in size
How it was run: (§2)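 Primary screen of approved and investigational compounds on cells in growth media at 37 degrees C, 5% CO2. MIPE set at 11-point and NPC set at 8-point dilutions; viability scored by ATP-based luminescence at 48 hours.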

[5] = qHTS of pediatric cancer cell lines to identify multiple opportunities for drug repurposing: Primary screen for MG 63 (6-TG R) cells (AID 1347105); further: nearly all actives have a fitted effect of over 50% in size
How it was run: as §2

[6] = qHTS of pediatric cancer cell lines to identify multiple opportunities for drug repurposing: Primary screen for control Hh wild type fibroblast cells (AID 1347106); further: nearly all actives have a fitted effect of over 55% in size;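 on activity change, negative = cytotoxic: a drop in luminescence marks cytotoxicity and a rise apparent proliferation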
How it was run: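 Viability after 48 h compound treatment at 37C, 500-1,000 cells/well, read as ATP luminescence with CellTiter-Glo. Primary screens used 11-point (MIPE, 0.78 nM-46 µM) or 8-point (NPC, 0.59 nM-46 µM) final concentrations; follow-up screens used 11-point dilutions.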

[7] = qHTS of pediatric cancer cell lines to identify multiple opportunities for drug repurposing: Primary screen for Rh30 cells (AID 1347107); further: nearly all actives have a fitted effect of over 75% in size
How it was run: as §1

[8] = qHTS of pediatric cancer cell lines to identify multiple opportunities for drug repurposing: Primary screen for Rh41 cells (AID 1347108); further: nearly all actives have a fitted effect of over 70% in size;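 on activity change, negative = cytotoxic: luminescence drop marks cytotoxic hits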
How it was run: as §2

[9] = qHTS of pediatric cancer cell lines to identify multiple opportunities for drug repurposing: Confirmatory screen for NB1643 cells (AID 1347109); further: nearly all actives have a fitted effect of over 45% in size
How it was run: as §1

[10] = qHTS of pediatric cancer cell lines to identify multiple opportunities for drug repurposing: Confirmatory screen for A673 cells (AID 1347110);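 further: cells exposed to compound for 48 h before the viability read; nearly all actives have a fitted effect of over 65% in size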
How it was run: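 Forty-eight-hour viability assay. Follow-up compounds ran at 11-point dilutions; positive control bortezomib at 2.3 uM final, neutral control DMSO.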

[11] = qHTS of pediatric cancer cell lines to identify multiple opportunities for drug repurposing: Confirmatory screen for SK-N-MC cells (AID 1347111);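 further: cells exposed to compound for 48 h before the readout; nearly all actives have a fitted effect of over 70% in size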
How it was run: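 Seed 500-1,000 cells/well; rest 5 h at 37 degrees C. Pin-transfer compounds, 11-point titration. Incubate 48 h. Add CellTiter-Glo, 15 min RT, read luminescence.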

[12] = qHTS of pediatric cancer cell lines to identify multiple opportunities for drug repurposing: Confirmatory screen for LAN-5 cells (AID 1347113); further: nearly all actives have a fitted effect of over 65% in size
How it was run: as §1

[13] = qHTS of pediatric cancer cell lines to identify multiple opportunities for drug repurposing: Confirmatory screen for DAOY cells (AID 1347114); further: nearly all actives have a fitted effect of over 65% in size
How it was run: (§3)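 Viability measured as metabolically active cells via CellTiter-Glo luminescence following 48 hours of compound exposure, 11-point dilutions in confirmatory testing. 500-1,000 cells/well plated 5 hours before dosing; controls were DMSO and 2.3 µM bortezomib.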

[14] = qHTS of pediatric cancer cell lines to identify multiple opportunities for drug repurposing: Confirmatory screen for SJ-GBM2 cells (AID 1347116); further: nearly all actives have a fitted effect of over 60% in size
How it was run: as §3

[15] = qHTS of pediatric cancer cell lines to identify multiple opportunities for drug repurposing: Confirmatory screen for BT-37 cells (AID 1347117); settings: BT-37 pediatric cancer cells, viability; activity change, negative = cytotoxic: at 45.9 µM (top of the series); further: nearly all actives have a fitted effect of over 55% in size
How it was run: as §1

[16] = qHTS of pediatric cancer cell lines to identify multiple opportunities for drug repurposing: Confirmatory screen for TC32 cells (AID 1347118)
How it was run: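 Measured quantity: luminescence from CellTiter-Glo, reflecting metabolically active TC32 cells following 48 h of compound. Curves came straight from multi-point titrations, with 8 or 11 points in primary and 11 in confirmatory screening.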

[17] = qHTS of pediatric cancer cell lines to identify multiple opportunities for drug repurposing: Confirmatory screen for control Hh wild type fibroblast cells (AID 1347121); further: nearly all actives have a fitted effect of over 70% in size
How it was run: as §1

[18] = qHTS of pediatric cancer cell lines to identify multiple opportunities for drug repurposing: Confirmatory screen for NB-EBc1 cells (AID 1347115);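 further: cells exposed to compound for 48 h before the viability read; nearly all actives have a fitted effect of over 45% in size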
How it was run: as §1

[19] = qHTS of pediatric cancer cell lines to identify multiple opportunities for drug repurposing: Confirmatory screen for MG 63 (6-TG R) cells (AID 1347119); further: nearly all actives have a fitted effect of over 55% in size
How it was run: as §1

[20] = qHTS of pediatric cancer cell lines to identify multiple opportunities for drug repurposing: Confirmatory screen for BT-12 cells (AID 1347112); further: nearly all actives have a fitted effect of over 55% in size
How it was run: as §1
Potency means the concentration at half of the fitted maximal effect.

CCCCCCCCc1ccc(CCC(N)(CO)CO)cc1
Potency [1]: 21700 nM (active) | Potency [2]: 16600 nM (active) | Potency [3]: 15300 nM (active) | Potency [4]: 8330 nM (active) | Potency [5]: 18700 nM (active) | Potency [6]: inactive | Potency [7]: 18700 nM (active) | Potency [8]: 18700 nM (active)

CC(C)C[C@H](NC(=O)CNC(=O)c1cc(Cl)ccc1Cl)B1OC(=O)CC(CC(=O)O)(C(=O)O)O1 (stereo partly specified)
Potency [1]: 217 nM (active) | Potency [2]: 209 nM (active) | Potency [3]: 193 nM (active) | Potency [4]: 332 nM (active) | Potency [5]: 148 nM (active) | Potency [6]: 1050 nM (active) | Potency [7]: 1480 nM (active) | Potency [8]: 296 nM (active) | Potency [9]: 261 nM (active) | Potency [10]: 293 nM (active) | Potency [11]: 131 nM (active) | Potency [12]: 233 nM (active) | Potency [13]: 165 nM (active) | Potency [14]: 147 nM (active) | Potency [15]: 522 nM (active) | Potency [16]: 465 nM (active) | Potency [17]: 16500 nM (active)

Cn1cnc(=N)c2[nH]cnc21
Potency [1]: 1530 nM (active) | Potency [2]: 264 nM (active) | Potency [3]: 109 nM (active) | Potency [4]: 935 nM (active) | Potency [5]: 1480 nM (active) | Potency [6]: inactive | Potency [10]: inactive | Potency [11]: inactive | Potency [12]: inactive | Potency [13]: inactive | Potency [18]: inactive | Potency [15]: inactive | Potency [16]: inactive | Potency [19]: inactive | Potency [17]: inactive

C[C@H](O)[C@@H]1C(=O)N2C(C(=O)O)=C(S[C@@H]3CN[C@H](CNS(N)(=O)=O)C3)[C@@H](C)[C@@H]12
Potency [1]: inactive | Potency [2]: inactive | Potency [3]: inactive | Potency [4]: inactive | Potency [5]: inactive | Potency [6]: inactive | Potency [7]: inactive | Potency [8]: inactive

COC[C@H](NC(=O)c1cnc(C)s1)C(=O)N[C@@H](COC)C(=O)N[C@@H](Cc1ccccc1)C(=O)[C@@]1(C)CO1
Potency [1]: 432 nM (active) | Potency [2]: 187 nM (active) | Potency [3]: 193 nM (active) | Potency [4]: 166 nM (active) | Potency [5]: 235 nM (active) | Potency [6]: 935 nM (active) | Potency [7]: 1660 nM (active) | Potency [8]: 296 nM (active) | Potency [10]: 165 nM (active) | Potency [11]: 36.9 nM (active) | Potency [20]: 414 nM (active) | Potency [12]: 329 nM (active) | Potency [13]: 104 nM (active) | Potency [18]: 208 nM (active) | Potency [14]: 131 nM (active) | Potency [15]: 165 nM (active) | Potency [16]: 165 nM (active) | Potency [19]: 92.8 nM (active) | Potency [17]: inactive

CC(C)C[C@H](NC(=O)[C@@H](NC(=O)c1cccc(-c2ccccc2)n1)[C@@H](C)O)B(O)O
Potency [1]: 68.5 nM (active) | Potency [2]: 46.9 nM (active) | Potency [3]: 432 nM (active) | Potency [4]: 118 nM (active) | Potency [5]: 29.6 nM (active) | Potency [6]: 209 nM (active) | Potency [7]: 372 nM (active) | Potency [8]: 93.5 nM (active) | Potency [9]: 82.7 nM (active) | Potency [10]: 73.7 nM (active) | Potency [11]: 14.7 nM (active) | Potency [12]: 36.9 nM (active) | Potency [13]: 36.9 nM (active) | Potency [18]: 58.5 nM (active) | Potency [14]: 46.5 nM (active) | Potency [15]: 73.7 nM (active) | Potency [16]: 58.5 nM (active) | Potency [19]: 16.5 nM (active) | Potency [17]: 20800 nM (active)

CC(C)C[C@@H](C=O)NC(=O)[C@H](CC(C)C)NC(=O)[C@H](CC(C)C)NC(=O)OCc1ccccc1 (Cbz-Leu-Leu-Leu-aldehyde)
Potency [1]: 1530 nM (active) | Potency [2]: 1320 nM (active) | Potency [3]: 685 nM (active) | Potency [4]: 662 nM (active) | Potency [5]: 372 nM (active) | Potency [6]: 2960 nM (active) | Potency [7]: 3720 nM (active) | Potency [8]: 1480 nM (active) | Potency [9]: 1170 nM (active) | Potency [10]: 1170 nM (active) | Potency [11]: 369 nM (active) | Potency [12]: 1040 nM (active) | Potency [13]: 737 nM (active) | Potency [18]: 1470 nM (active) | Potency [14]: 1040 nM (active) | Potency [15]: 585 nM (active) | Potency [16]: 827 nM (active) | Potency [19]: 585 nM (active) | Potency [17]: 5850 nM (active)

CN1[C@H]2CC(OC(=O)[C@@H](CO)c3ccccc3)C[C@H]1[C@H]1O[C@H]12 (stereo partly specified)
Potency [1]: inactive | Potency [2]: inactive | Potency [3]: inactive | Potency [4]: inactive | Potency [5]: inactive | Potency [7]: inactive | Potency [8]: inactive

CC(=O)N[C@H]1[C@@H]([C@H](O)[C@H](O)CO)OC(C(=O)O)=C[C@@H]1N=C(N)N
Potency [1]: inactive | Potency [2]: inactive | Potency [3]: inactive | Potency [4]: inactive | Potency [5]: inactive | Potency [7]: inactive | Potency [8]: inactive

COc1cc(C(=O)NC2CCN(C)CC2)ccc1Nc1ncc2c(n1)N(C1CCCC1)CCC(=O)N2C(C)C
Potency [1]: 21700 nM (active) | Potency [2]: 18700 nM (active) | Potency [3]: 3430 nM (active) | Potency [4]: 20900 nM (active) | Potency [5]: 2960 nM (active) | Potency [6]: inactive | Potency [8]: 14800 nM (active)

Cc1cnc(Nc2ccc(CN3CCOCC3)cc2)nc1Nc1cccc(S(=O)(=O)NC(C)(C)C)c1
Potency [1]: 9680 nM (active) | Potency [2]: 3720 nM (active) | Potency [3]: 2170 nM (active) | Potency [4]: 6620 nM (active) | Potency [5]: 3720 nM (active) | Potency [6]: 11800 nM (active) | Potency [7]: 6620 nM (active) | Potency [8]: 3320 nM (active) | Potency [9]: 5850 nM (active) | Potency [10]: 13100 nM (active) | Potency [11]: 5220 nM (active) | Potency [12]: 14700 nM (active) | Potency [18]: 10400 nM (active) | Potency [15]: 4650 nM (active) | Potency [16]: 3290 nM (active) | Potency [19]: 4140 nM (active)

CCCCOc1ccc(C(=O)Nc2ccc(F)cc2F)cc1
Potency [1]: inactive | Potency [2]: inactive | Potency [3]: inactive | Potency [4]: inactive | Potency [5]: inactive | Potency [7]: inactive | Potency [8]: inactive

CC(=O)O[C@H]1C[C@@H]2CC[C@H]3[C@H]4C[C@H]([N+]5(C)CCCCC5)[C@@H](OC(C)=O)[C@@]4(C)CC[C@@H]3[C@@]2(C)C[C@H]1[N+]1(C)CCCCC1
Potency [1]: inactive | Potency [2]: inactive | Potency [3]: inactive | Potency [4]: inactive | Potency [5]: inactive | Potency [6]: inactive | Potency [8]: inactive
